# Assay results as given in publication PMC7862700, “An all-to-all approach to the identification of sequence-specific readers for epigenetic DNA modifications on cytosine”.
# Columns and labels:
# Assay in all cases: DAPPL (digital affinity profiling via proximity ligation, sequencing); 10 mM Tris-HCl pH 7.5, 50 mM NaCl, 1 mM DTT, 4% glycerol, room temperature, 30 min; GST-TFs on glutathione beads, 16-mer random dsDNA library, 0.1% formaldehyde crosslink after washing; high values mean tight binding
# Conditions in all cases: protein: recombinant; tags: N-terminal GST; dsDNA, one strand shown
# FLI1 = target: T1, FLI1 (Homo sapiens, UniProt Q01543 1-452)
# T1 sequence: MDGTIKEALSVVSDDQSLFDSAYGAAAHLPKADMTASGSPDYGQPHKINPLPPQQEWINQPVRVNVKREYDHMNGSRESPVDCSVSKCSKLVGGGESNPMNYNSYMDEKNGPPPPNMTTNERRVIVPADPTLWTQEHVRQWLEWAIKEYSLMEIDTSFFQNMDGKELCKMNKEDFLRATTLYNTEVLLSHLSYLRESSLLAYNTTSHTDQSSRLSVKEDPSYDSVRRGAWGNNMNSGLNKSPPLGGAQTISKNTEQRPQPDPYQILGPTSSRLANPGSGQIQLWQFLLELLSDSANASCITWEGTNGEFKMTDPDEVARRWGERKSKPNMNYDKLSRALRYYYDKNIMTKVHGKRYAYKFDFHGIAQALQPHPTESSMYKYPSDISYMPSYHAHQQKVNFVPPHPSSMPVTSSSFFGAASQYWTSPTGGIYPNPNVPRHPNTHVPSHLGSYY
# Outline: (§1)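 A tag-only sample was pooled with DNA-barcoded human transcription factors that had been expressed in yeast as GST fusions and captured on glutathione beads. The pools were incubated for 30 min at room temperature with 200 nmole of a random double-stranded 16-mer DNA library in Tris/NaCl/DTT/glycerol buffer, then washed, crosslinked with 0.1% formaldehyde, proximity-ligated (BsaI/T4 ligase, 1 h, 37 °C), PCR-amplified and sequenced on an Illumina NextSeq500. Binding signal is each hexamer's read frequency for a factor divided by its frequency for the tag-only sample.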
# ELK1 = target: T2, ELK1 (Homo sapiens, UniProt P19419 1-428)
# T2 sequence: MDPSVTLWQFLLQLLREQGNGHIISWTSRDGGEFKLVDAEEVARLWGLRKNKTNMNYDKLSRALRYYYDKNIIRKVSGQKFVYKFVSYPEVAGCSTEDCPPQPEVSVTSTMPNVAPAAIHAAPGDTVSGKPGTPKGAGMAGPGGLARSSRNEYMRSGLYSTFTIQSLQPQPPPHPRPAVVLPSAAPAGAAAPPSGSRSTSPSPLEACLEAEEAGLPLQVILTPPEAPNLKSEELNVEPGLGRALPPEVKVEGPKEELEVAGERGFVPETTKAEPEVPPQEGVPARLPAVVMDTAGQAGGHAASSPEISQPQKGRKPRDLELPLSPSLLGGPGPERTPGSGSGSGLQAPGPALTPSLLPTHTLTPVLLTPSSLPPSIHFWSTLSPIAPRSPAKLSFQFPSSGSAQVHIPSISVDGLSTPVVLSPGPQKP
# Outline: as §1
# GABPA = target: T3, GABPA (Homo sapiens, UniProt Q06546 1-454)
# T3 sequence: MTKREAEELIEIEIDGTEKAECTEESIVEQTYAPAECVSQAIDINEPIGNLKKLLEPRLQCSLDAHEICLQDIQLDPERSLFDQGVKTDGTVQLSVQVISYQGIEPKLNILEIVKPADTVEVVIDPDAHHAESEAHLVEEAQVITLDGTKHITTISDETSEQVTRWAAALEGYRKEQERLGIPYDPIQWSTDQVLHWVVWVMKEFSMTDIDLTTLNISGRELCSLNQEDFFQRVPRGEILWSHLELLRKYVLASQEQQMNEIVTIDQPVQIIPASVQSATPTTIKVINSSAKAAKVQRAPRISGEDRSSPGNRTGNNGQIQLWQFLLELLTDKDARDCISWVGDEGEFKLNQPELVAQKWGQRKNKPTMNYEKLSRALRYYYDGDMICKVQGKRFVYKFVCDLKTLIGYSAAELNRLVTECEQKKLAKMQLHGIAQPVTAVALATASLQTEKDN
# Outline: as §1
# ERG = target: T4, ERG (Homo sapiens, UniProt P11308 1-479)
# T4 sequence: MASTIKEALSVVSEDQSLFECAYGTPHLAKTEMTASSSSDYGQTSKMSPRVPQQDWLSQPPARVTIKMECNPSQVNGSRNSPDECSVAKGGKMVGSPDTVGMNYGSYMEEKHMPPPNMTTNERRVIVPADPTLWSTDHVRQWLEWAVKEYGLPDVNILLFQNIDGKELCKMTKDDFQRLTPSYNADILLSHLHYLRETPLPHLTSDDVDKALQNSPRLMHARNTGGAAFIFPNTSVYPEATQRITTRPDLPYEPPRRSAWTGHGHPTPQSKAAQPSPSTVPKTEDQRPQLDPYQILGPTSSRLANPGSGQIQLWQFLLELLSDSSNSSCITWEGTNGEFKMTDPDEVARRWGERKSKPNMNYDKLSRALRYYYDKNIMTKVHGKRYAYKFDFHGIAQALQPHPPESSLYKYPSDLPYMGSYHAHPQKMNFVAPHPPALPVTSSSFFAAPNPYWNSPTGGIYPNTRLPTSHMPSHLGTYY
# Outline: as §1
# ELF1 = ELF1 (Homo sapiens, UniProt P32519 1-619)
# Chain of ELF1 (P32519 whole entry): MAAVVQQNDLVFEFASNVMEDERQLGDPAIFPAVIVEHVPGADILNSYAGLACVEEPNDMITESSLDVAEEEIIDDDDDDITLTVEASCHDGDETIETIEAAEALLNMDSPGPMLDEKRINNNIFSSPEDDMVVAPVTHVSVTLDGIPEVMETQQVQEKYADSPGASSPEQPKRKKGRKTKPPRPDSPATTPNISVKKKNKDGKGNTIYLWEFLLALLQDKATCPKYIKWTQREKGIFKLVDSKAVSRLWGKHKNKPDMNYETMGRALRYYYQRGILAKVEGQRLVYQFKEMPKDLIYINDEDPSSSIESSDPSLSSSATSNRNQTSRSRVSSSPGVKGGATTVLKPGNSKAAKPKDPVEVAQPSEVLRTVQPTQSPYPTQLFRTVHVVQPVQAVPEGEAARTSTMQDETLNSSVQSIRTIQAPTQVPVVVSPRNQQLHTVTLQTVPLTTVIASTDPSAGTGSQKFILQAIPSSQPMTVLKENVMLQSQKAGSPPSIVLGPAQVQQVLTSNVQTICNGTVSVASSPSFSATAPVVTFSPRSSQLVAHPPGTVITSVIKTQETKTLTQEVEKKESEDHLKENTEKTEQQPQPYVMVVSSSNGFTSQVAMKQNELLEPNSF
# Outline: as §1
# EHF = target: T5, EHF (Homo sapiens, UniProt Q9NZC4 1-300)
# T5 sequence: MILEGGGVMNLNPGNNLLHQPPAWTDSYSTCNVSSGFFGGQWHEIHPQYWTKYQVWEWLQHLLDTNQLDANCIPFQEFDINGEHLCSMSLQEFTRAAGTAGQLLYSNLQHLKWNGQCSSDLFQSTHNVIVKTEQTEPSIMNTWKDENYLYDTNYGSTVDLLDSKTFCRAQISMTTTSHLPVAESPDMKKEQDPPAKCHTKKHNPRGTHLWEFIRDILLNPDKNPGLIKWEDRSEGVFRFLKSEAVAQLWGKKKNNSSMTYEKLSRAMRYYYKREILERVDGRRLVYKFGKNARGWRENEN
# Outline: as §1
# SPI1 = SPI1 (Homo sapiens, UniProt P17947 1-270)
# Outline: as §1
# SPIB = SPIB (Homo sapiens, UniProt Q01892 1-262)
# Chain of SPIB (Q01892 whole entry): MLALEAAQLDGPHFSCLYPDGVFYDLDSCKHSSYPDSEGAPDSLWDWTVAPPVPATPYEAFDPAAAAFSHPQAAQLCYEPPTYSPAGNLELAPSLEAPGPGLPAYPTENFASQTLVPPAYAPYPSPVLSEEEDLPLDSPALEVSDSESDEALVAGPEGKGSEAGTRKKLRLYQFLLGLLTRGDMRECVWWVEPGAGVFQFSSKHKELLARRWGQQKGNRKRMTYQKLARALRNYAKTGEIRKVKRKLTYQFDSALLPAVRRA
# Outline: as §1
# ELK3 = target: T6, ELK3 (Homo sapiens, UniProt P41970 1-407)
# T6 sequence: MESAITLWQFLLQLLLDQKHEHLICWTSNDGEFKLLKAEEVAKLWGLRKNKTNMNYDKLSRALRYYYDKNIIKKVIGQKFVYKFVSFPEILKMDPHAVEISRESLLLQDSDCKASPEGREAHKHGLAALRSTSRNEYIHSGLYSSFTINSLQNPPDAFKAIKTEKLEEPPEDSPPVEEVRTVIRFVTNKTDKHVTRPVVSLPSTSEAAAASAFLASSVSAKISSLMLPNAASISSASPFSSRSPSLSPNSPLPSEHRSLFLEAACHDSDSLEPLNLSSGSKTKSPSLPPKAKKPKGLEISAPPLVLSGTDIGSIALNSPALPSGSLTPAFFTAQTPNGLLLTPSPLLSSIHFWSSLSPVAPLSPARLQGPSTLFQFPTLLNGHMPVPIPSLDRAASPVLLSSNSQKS
# Outline: as §1
sequence,measurement,setting,value
CTGCGA,binding signal,FLI1,"1.25 fold enrichment (6-mer frequency, TF over GST control)"
same,binding signal,ELK1,"1.31 fold enrichment (6-mer frequency, TF over GST control)"
same,binding signal,GABPA,"1.34 fold enrichment (6-mer frequency, TF over GST control)"
same,binding signal,ERG,"1.29 fold enrichment (6-mer frequency, TF over GST control)"
same,binding signal,ELF1,"1.32 fold enrichment (6-mer frequency, TF over GST control)"
same,binding signal,EHF,"1.26 fold enrichment (6-mer frequency, TF over GST control)"
same,binding signal,SPI1,"1.33 fold enrichment (6-mer frequency, TF over GST control)"
same,binding signal,SPIB,"1.45 fold enrichment (6-mer frequency, TF over GST control)"
same,binding signal,ELK3,"1.19 fold enrichment (6-mer frequency, TF over GST control)"
